Screening data as filed in PubChem.
VACV Venus inh: inhibitors of vaccinia virus (Venus reporter); Vaccinia virus Venus reporter expression, fluorescence; Potency, µM (top dose mostly 36.5 µM), without a hit: at the highest dose activity change, negative = inhibition, actives largely listed as inhibitors; actives 0.46% (n = 330,000); AID 720580; calls by dose curve; tested in A549 cells; also: nearly all actives have a fitted effect of over 30% in size
MARV entry inh: Marburg virus entry inhibition; AID 540276; Marburg virus pseudotyped entry inhibition, cell reporter; actives 1.8% (n = 300,000); Potency, µM (doses to about 37.8 µM), for inactives: at the highest dose activity change, negative = inhibition, actives largely listed as inhibitors; calls by dose curve; tested in HEK293 cells
Vaccinia mCherry: vaccinia inhibition (mCherry reporter); actives 0.63% (n = 310,000); Potency, µM (doses to about 36.5 µM), for inactives: at the highest dose activity change, negative = inhibition, actives largely listed as inhibitors; Vaccinia virus mCherry reporter infection, fluorescence; calls by dose curve; tested in A549 cells; also: nearly all actives have a fitted effect of over 35% in size
HCV inh: inhibitors of hepatitis C virus infection; actives 3.4% (n = 340,000); Huh7.5.1 HCVcc-Cre infection, luciferase reporter, 44 h; Potency, µM (titrated, usually from 41.8 µM), without a hit: at the highest dose activity change, negative = inhibition, usual class: inhibitors; active = well fitted inhibition curve with a large enough effect; inconclusive = small, poorly fitted or top-dose-only effect, or another doubt; inactive = no such curve, though single readings can be large or run the other way
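HCVcc-Cre virus at an moi near 0.5 was added right after compound to cells cultured 4 h from seeding (1,000 cells/well). Luciferase activity was determined 44 h later, 15 min after substrate addition at RT.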
LASV entry inh: inhibitors of Lassa virus binding or cell entry | Potency, µM (top dose mostly 37.9 µM), inactives show top-dose activity change, negative = inhibition, actives largely listed as inhibitors | Lassa virus pseudotype entry inhibition, cell reporter | actives 1.2% (n = 300,000) | AID 540256; calls by dose curve; tested in HEK293 cells; also: nearly all actives have a fitted effect of over 50% in size
Active calls of the source: *; i = inactive; ? = inconclusive; · = not tested or not shown; [ ] = remark or other dose. Only some compounds are listed: those with a hit (about 4.6% of all), similar ones and a draw of the others. % is scaled to controls: 0 for no effect and ±100 for the full control effect; potency is read from the fitted curve at half-maximal effect.

SMILES	VACV Venus inh	MARV entry inh	Vaccinia mCherry	HCV inh	LASV entry inh
CCCc1cc(=O)oc2cc3occ(C)c3cc12	·	0%	·	2.2µM*	1%
CC(NCc1ccc2c(c1)OCO2)C(=O)NC1CCCCC1 (stereo not drawn)	-7%	-21%[46.1 µM]	-11%	5%	-24%
Cc1nn(-c2cc(N3CCCCC3)ccc2[N+](=O)[O-])c(=O)c2ccccc12	·	-11%	·	?	-30%
CCOC(=O)c1c(-c2ccc(C)o2)csc1NC(=S)NC(=O)c1cccs1	-24%	?	i	?	23µM*
O=C(NCc1cccnc1)/C(=C\c1ccc(-c2ccc(Br)cc2)o1)S(=O)(=O)c1ccccc1	10µM*	?	?	11µM*	13µM*
COc1ccc(Cl)cc1NC(=O)COC(=O)c1c(-c2ccccc2)noc1C	·	·	·	4µM*	·
C/C(=N/NC(=O)c1ccccn1)c1ccncc1	-13%	?	-11%	38%	6%
Cc1nc2ccc(S(=O)(=O)NC(C(=O)NCc3ccc(Cl)cc3)C(C)C)cc2s1 (stereo not drawn)	-5%	8%[46.1 µM]	-4%	·	-11%[46.1 µM]
COC(=O)c1ccccc1NC(=O)/C=N/O	-4%	2%	-12%	?	·
Cc1ccc2nc(-c3ccccn3)[nH]c2c1	-7%	?	-11%	-30%	6.3µM*
COc1ccc(-n2cnc3c(sc4nc(N5CCOCC5)c5c(c43)CCCC5)c2=O)cc1	2%	-25%	i	-12%	?
COc1ccc(CN2CCOc3ccc(CN4CCC(Oc5cccnc5)CC4)cc3C2)c(F)c1	-28%	·	-10%	·	·
Cc1ccc(S(=O)(=O)N2CCN(c3ccnc4cc(Cl)ccc34)CC2)cc1C	-12%	?	-11%	-8%	-2%[46.1 µM]
COc1cc2cc(-c3ccc(OC)c(OC)c3C)nc(N)c2cc1OC	-29%	?	?	18µM*	?
CC[C@@H]1C=C(C)C[C@H](C)C[C@H](OC)[C@H]2O[C@@](O)(C(=O)C(=O)N3CCCC[C@H]3C(=O)O[C@H](/C(C)=C/[C@@H]3CC[C@@H](O)[C@H](OC)C3)[C@H](C)[C@@H](O)CC1=O)[C@H](C)C[C@@H]2OC	·	6.5µM*	·	1%[8.37 µM]	?
CCOC(=O)c1ccc(NC(=S)N2CCN(C)CC2)cc1	-11%	18%	-4%	5%	-22%
Nc1c(N(Cc2ccccc2)C(=O)CCc2ccccc2)c(=O)[nH]c(=O)n1Cc1ccccc1	-16%	-1%	-9%	12%	?
CC(C)(C)c1ccc(O)c(N=Cc2cccc([N+](=O)[O-])c2)c1	-10%	·	i	·	·
CCOC(=O)NN=C1C[C@@H](O)[C@@H](O)[C@@H]2[C@H]3C(=O)N([C@@H](C)c4ccccc4)C(=O)[C@@H]3CC[C@H]12	·	10%[14.2 µM]	·	·	·
O=C(CCC(=O)c1ccccc1)Nc1ccc(F)c(Cl)c1	0%	·	6%	·	14%[46.1 µM]
COc1cc2c(cc1OC)C(C)N(C(=O)c1cc3c(C)cc(C)cc3[nH]1)CC2 (stereo not drawn)	-11%	3.2µM*	i	22µM*	?
Cc1ccc(C)c(-c2[nH]ncc2CN2CCCC(CO)(Cc3ccccc3C)C2)c1 (stereo not drawn)	1%	25µM*	-18%	13µM*	·
CCOC(=O)c1c(-c2ccccc2)oc2ccc(OCC(O)CN(C)C)cc12 (stereo not drawn)	?	?	?	14µM*	?
Cc1ccc2c(c1)/C(=N/OS(=O)(=O)c1ccccc1)CCS2	·	5%	·	-1%	14%
CCOC(=O)c1c(S(=O)(=O)NCC(=O)N2CCN(c3cccc(Cl)c3)CC2)c(C)n(C)c1C	-24%	·	-20%	·	-16%[46.1 µM]
SMILES	VACV Venus inh	MARV entry inh	Vaccinia mCherry	HCV inh	LASV entry inh
c1ccc(Oc2nc3ccccc3n3cccc23)cc1	-27%	0%	·	10µM*	-3%
CCOC(=O)c1c(C)[nH]c2c1cc(O)c1ccccc12	-13%	?	?	?	12%
CCc1ccc(NC(=O)C2CCCN(S(=O)(=O)c3cccc4cccnc34)C2)cc1 (stereo not drawn)	-12%[7.34 µM]	?	-8%[7.34 µM]	·	?
Cc1nc2cc(C(=O)O)ccc2n1-c1ccc(C(C)C)cc1	12%	-1%[46.1 µM]	-2%	·	0%[46.1 µM]
C=CC[C@@H](CC(=O)N[C@H](CO)Cc1ccccc1)C(=O)N[C@H](COC(=O)[C@@H](CC=C)CC(=O)OC(C)(C)C)Cc1c[nH]c2ccccc12	13µM*	·	22µM*	?	·
O=C(C[n+]1cccc2cc(Cl)ccc21)c1ccc2ccccc2c1	350%	·	?	·	·
CCCOc1ccc(C(=O)C(CN2CCOCC2)c2ccccc2)cc1 (stereo not drawn)	?	16µM*	?	?	?
Cc1cc(Nc2cccc([N+](=O)[O-])c2)c2ccccc2n1	?	-1%[46.1 µM]	?	-29%	10%
CCC(=O)N1CCc2cc(S(=O)(=O)CCC(=O)Nc3cc(Cl)ccc3OC)ccc21	9%	1%[46.1 µM]	2%	·	8%[46.1 µM]
CC(CSc1nc2ccccc2s1)Cn1c(N2CCCC2)nc2c1c(=O)[nH]c(=O)n2C (stereo not drawn)	-23%	8.9µM*	-7%	?	-22%
CCn1c(=O)n(CC)c2cc(S(=O)(=O)N3CCc4ccccc43)ccc21	?	?	i	13µM*	-20%
CC(=O)c1c(C)nc2nc(-c3ccccc3)nn2c1C	1%	?	-1%	·	28%[46.1 µM]
CCCC(=O)Nc1ccc(Cl)c(NC(=O)c2ccc([N+](=O)[O-])cc2Cl)c1	-23%	?	?	?	6%
COc1cccc([C@H]2Oc3ccc(OC)cc3C(=NOC[C@@H](C)[C@H](OCc3ccccc3)C(C)C)[C@H]2O)c1	·	10%[14.2 µM]	·	·	·
O=C(CSc1nc2scc(-c3ccco3)c2c(=O)n1-c1ccccc1)N1CCOCC1	·	?	·	-5%	4.1µM*
CCC(=O)N/C(N)=N/c1nc(C)c2cc(C)c(C)cc2n1	?	0%[46.1 µM]	?	?	-8%
CCN1CCN(c2cc3c(cc2F)c(=O)c(S(=O)(=O)c2ccc(OC)cc2)cn3CC)CC1	-5%	·	-2%	·	20%[46.1 µM]
CC(=O)c1ccc(-c2cccc(-c3nc4ccccn4c3NC3CCCCC3)c2)cc1	?	·	-23%	10µM*	·
Cc1ccc(C(=O)N/N=C\c2ccc(-c3ccc(Cl)cc3)o2)cn1	·	·	·	11µM*	·
O=C(C(c1ccccc1)c1ccccc1)N1CC[C@@]2(O)CCCC[C@H]2C1	-17%	5.6µM*	i	25%	-16%
Cc1nc2ccccn2c1/C(O)=C1\C(=O)C(=O)N(CCN2CCOCC2)C1c1cccnc1 (stereo not drawn)	7%	4%	·	1µM*	13%
COc1ccccc1CNC(=O)C(Cc1c[nH]c2ccccc12)NC(=O)OCc1ccccc1 (stereo not drawn)	-26%	?	-28%	?	4.5µM*
Cc1nc2ccc(NC(=O)c3ccc(C)c(S(=O)(=O)N4CCOCC4)c3)cc2s1	·	·	·	10µM*	·
NNC(=O)[C@@H]1C[C@@H]1c1ccccc1	·	-2%	·	3%	2%
CCN(CC)CCOc1ccc2c(c1)C(=NO)c1cc(OCCN(CC)CC)ccc1-2	3.5µM*	2.6µM*	8.9µM*	10µM*	10µM*
COc1ccc(-n2cc(CN3CCCC3)c(-c3cccc(F)c3)n2)cc1	-27%	?	-25%	-16%	-21%
N#CC1=C(N)OC2=C(C(=O)CC(c3ccccc3)C2)C1c1ccc2c(c1)OCO2 (stereo not drawn)	-9%	-4%	-30%	2%	13µM*
CCc1ccc(C(=O)Nc2ccc(OC)c(S(=O)(=O)N3CCCCC3)c2)cc1	·	·	·	4.5µM*	·
COc1ccc(OC)c(C(=O)Nc2c(O)ccc3ccccc23)c1	?	6%	13µM*	?	?
Cc1ccccc1S(=O)(=O)Oc1ccc2ccc(O)cc2c1	·	·	·	22µM*	·
